Assay results as given in PubChem BioAssay (NCATS).
Records with an inconclusive call do not appear. Active and inactive are the calls of the source. The call rests on the fitted dose curve; in most records, active means well fitted cell-killing curve with a large enough effect; inconclusive means small, poorly fitted or top-dose-only effect; inactive means no such curve, though single readings can be large or run the other way.

experiment: qHTS of pediatric cancer cell lines to identify multiple opportunities for drug repurposing: Primary screen for Rh41 cells (AID 1347108); settings: Rh41 rhabdomyosarcoma viability, CellTiter-Glo luminescence, 48 h; series mostly up to 46 µM; activity change, negative = cytotoxic: at the top concentration;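 further: luminescence drop marks cytotoxic hits; nearly all actives have a fitted effect of over 70% in size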
Description: Drug repurposing or repositioning has been offered as a strategy for drug development in oncology programs. This approach has special potential for childhood cancers and other rare or orphan diseases, where the expected return on new drug development has been a disincentive to pharmaceuticals. […] In this project we exploit the poly-pharmacology of drugs to discover new indications via phenotypic screening of a panel of 19 well-characterized cell lines derived from solid tumors seen in children and adolescents. The goal is to identify approved drugs with previously unrecognized anticancer properties that has the potential to reveal new mechanisms and biological processes involved in carcinogenesis or drug resistance. We employed a titration-based paradigm (quantitative high-throughput screening or qHTS), where all compounds were tested at multiple concentrations for their effect on cell viability. Concentration-response curves (CRCs) were derived directly from the primary screen, and both potency and efficacy values were used to identify compounds with robust bioactivity profiles. We screened the NIH Chemical Genomics Center (NCGC) Pharmaceutical Collection (NPC) and Mechanism Interrogation Plate (MIPE) small molecule collections of approved and investigational compounds against these cell lines; and measured metabolically active cells after 48 hours of compound treatment as a proxy for cell viability. […] Assay Submitter: Nathalia J. Martinez, National Center for Advancing Translational Sciences, National Institutes of Health, Rockville, MD, USA; email: natalia.martinez@nih.gov Shen, M et al. Quantitative high-throughput phenotypic screening of pediatric cancer cell lines identifies multiple opportunities for drug repurposing. Oncotarget 2017 Dec 19;9(4):4758-4772. PMID 29435139.
The cells were obtained from University of North Carolina (UNC), Pediatric Preclinical Testing Program (PPT), and Coriell Institute (CI). qHTS cell viability assay: Cells were assayed in growth media at a density of 500-1,000 cells/well. Five microliters of cells were dispensed into 1,536-well, white, solid-bottom, TC-treated plates (Greiner Bio One) using a multidrop dispenser and incubated at 37 degrees C, 5% CO2, under a humidified atmosphere for 5 hours. Twenty-three nanoliters of compounds and controls (neutral control DMSO or positive control bortezomib at final concentration of 2.3 µM) were subsequently transferred by Kalypsys pintool. For primary screens, the MIPE collection was tested at 11-point dilutions (final concentrations range from 0.78 nM to 46 µM) and the NPC collection at 8-point dilutions (final concentrations range from 0.59 nM to 46 µM). Compounds tested in follow-up screens were assayed at 11-point dilutions. Cells were incubated for 48 hours, followed by addition of 3 µL of CellTiter-Glo (Promega). After a 15 min incubation at room temperature, samples were analyzed for luminescence intensity using a ViewLux High-throughput CCD imager equipped with clear filters.

SMILES	activity change, negative = cytotoxic
Cc1cc(O)cc(C)c1Cl	17.3% (inactive)
COc1ccc(-c2cc(=O)c3c(O)cc(O[C@@H]4O[C@H](CO[C@@H]5O[C@@H](C)[C@H](O)[C@@H](O)[C@H]5O)[C@@H](O)[C@H](O)[C@H]4O)cc3o2)cc1O	28.2% (inactive)
CN1CCCN=C1COC(=O)C(O)(c1ccccc1)C1CCCCC1 (stereo not given)	25.8% (inactive)
C[C@@H](c1ncncc1F)C(O)(Cn1cncn1)c1ccc(F)cc1F (stereo not given in full)	17% (inactive)
NC(=O)CCCCC1CCSS1 (stereo not given)	20.6% (inactive)
C[N+](C)(C)CC[N+]1(C)Cc2c(Cl)c(Cl)c(Cl)c(Cl)c2C1	21.7% (inactive)
Cc1cc(-n2nc3ccc(Cl)cc3n2)c(O)c(C(C)(C)C)c1	34.4% (inactive)
CCc1cccc(CC)c1NC(=O)CN(CC(=O)O)CC(=O)O	14.7% (inactive)
C[C@@H](N)C(=O)O	2.42% (inactive)
O=C(/C=C/c1ccc(O)c(O)c1)O[C@@H]1C[C@@](OC(=O)/C=C/c2ccc(O)c(O)c2)(C(=O)O)C[C@@H](O)[C@@H]1O	25.6% (inactive)
C[N+]1(C)CCCC(OC(=O)C(O)(c2ccccc2)c2ccccc2)C1 (stereo not given)	13.2% (inactive)
CCCCCCCC(=O)OCC(COC(=O)CCCCCCC)OC(=O)CCCCCCC	20.5% (inactive)
Cc1ccc(S(=O)(=O)NC(=O)NC2CCCCCCC2)cc1	23.2% (inactive)
O=C(O)C(S)C(S)C(=O)O (stereo not given)	26.7% (inactive)
COc1ccccc1OCC(O)CO (stereo not given)	24.4% (inactive)
NC(N)=NCCN1CCCCCCC1	22.2% [at 0.597 µM] (inactive)
O=C(O)c1ccccc1OP(=O)(O)O	24.4% (inactive)
CCOC(=O)[C@H](CCc1ccccc1)N[C@@H](C)C(=O)N1Cc2cc(OC)c(OC)cc2C[C@H]1C(=O)O	21.2% (inactive)
CC(C(=O)O)c1ccc2c(c1)Cc1cccnc1O2 (stereo not given)	19.3% (inactive)
NCC1CCC(C(=O)Oc2ccc(CCC(=O)O)cc2)CC1 (stereo not given)	18.6% (inactive)

SMILES	activity change, negative = cytotoxic
CCC(C)(CN(C)C)OC(=O)c1ccccc1 (stereo not given)	4.92% (inactive)
O[C@@H]1CO[C@H]2[C@@H]1OC[C@@H]2O	12.3% (inactive)
NC(=O)CC[C@@H](N)C(=O)O	13.2% (inactive)
COC(=O)c1ccccc1C(=O)c1ccc(OCCN2CCCCC2)cc1	14% (inactive)
O=C(O)[C@@H]1[C@H]2C[C@H]3c4[nH]c5ccccc5c4CCN3C[C@@H]2CC[C@@H]1O	25.4% (inactive)
CCCNC(C)C(=O)Nc1c(C)csc1C(=O)OC (stereo not given)	14% (inactive)
CC(=O)OCC(=O)[C@@]1(O)CC[C@H]2[C@@H]3CCC4=CC(=O)C=C[C@]4(C)[C@@]3(F)[C@@H](O)C[C@@]21C	15.5% (inactive)
CCN(CC)CCOC(=O)C(c1ccccc1)c1ccccc1	12.6% (inactive)
C[N+](C)(C)CC(O)CC(=O)[O-] (stereo not given)	-10.4% (inactive)
NS(=O)(=O)c1ccc(C(=O)O)cc1	25.1% (inactive)
CC(=O)NS(=O)(=O)c1ccc(N)cc1	18.2% (inactive)
Cc1cccc(Nc2ccccc2C(=O)O)c1C	24.8% (inactive)
Cc1ncc(CO)c(CN)c1O	18.1% (inactive)
CC1(C)[C@@H](OC(=O)CCC(=O)O)CC[C@]2(C)[C@H]3C(=O)C=C4[C@@H]5C[C@@](C)(C(=O)O)CC[C@]5(C)CC[C@@]4(C)[C@]3(C)CC[C@@H]12	34.1% (inactive)
O=C(O)c1cc(=O)c2ccccc2o1	23.1% (inactive)
CN(C(=O)c1c(O)c2ccccc2n(C)c1=O)c1ccccc1	24.9% (inactive)
CCCNC(C)(C)COC(=O)c1ccccc1	14% (inactive)
Cc1ccc(S(=O)(=O)NC(=O)NC2CCCCC2)cc1	21.7% (inactive)
CCCCCCCCCCCCCCCCC(C(=O)O)C(O)(CC(=O)O)C(=O)O (stereo not given)	25.4% (inactive)
Cn1c([N+](=O)[O-])cnc1COC(N)=O	11.4% (inactive)
